# According to the supplement of paper PMC5662767:
# Where a name gives a salt, the structure may show the parent alone.
# Tested on: Drosophila S2 cl14 SmoIP sensor cells
# Assay: normalized SmoIP GFP fluorescence (untreated unstimulated = 0%, untreated Hh-stimulated = 100%); higher = more Smo activation sensor fluorescence
# Conditions: compound concentration: 2 uM, 24 h
# [1] = stimulation: Hh conditioned medium (+Hh)
# [2] = stimulation: mock conditioned medium (-Hh)
# 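Note: flow cytometry read-out as median GFP intensity of gated cells, compounds added 30 min before Hh-conditioned or mock medium, mock-treated cells serving as unstimulated baseline.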
Compound,normalized SmoIP GFP fluorescence [1] [%],normalized SmoIP GFP fluorescence [2] [%]
COC(=O)N[C@H](C(=O)N1CCC[C@H]1c1ncc(-c2ccc(-c3ccc(-c4cnc([C@@H]5CCCN5C(=O)[C@@H](NC(=O)OC)C(C)C)[nH]4)cc3)cc2)[nH]1)C(C)C,112,7.39
O=C(Nc1ccccc1Br)N[C@@H]1CCN(c2ccc(C(F)(F)F)cn2)C1,137,-2.82
OC[C@@H](O)CN1CCN(c2ccccc2)CC1 [levodropropizine],94.5,-2.93
COCCc1ccc(OCC(O)CNC(C)C)cc1 (centres undefined) [metoprolol-tartrate],138,-9.85
CCN(CC)C(=O)/C(C#N)=C/c1cc(O)c(O)c([N+](=O)[O-])c1 [entacapone],106,-3.05
O=C(Nc1ccccc1-c1cn2c(CN3CCNCC3)csc2n1)c1cnc2ccccc2n1,107,1.57
O=C(COc1ccc(Cl)cc1)NC1CCC(NC(=O)COc2ccc(Cl)cc2)CC1 (stereo not drawn) [isrib-trans-isomer],109,7.06
Clc1ccc2nsnc2c1NC1=NCCN1 [Tizanidine-hydrochloride],105,-5.76
Cc1ccc(-c2c(-c3nn(C)c4ncnc(N5CC[C@H](N6CCCCC6)C5)c34)cnn2C)cc1,114,-2.71
COc1cc2ncnc(Sc3nnc(C)s3)c2cc1OC [sklb1002],107,-0.491
CC[C@H](CO)Nc1nc(NCc2ccccc2)c2ncn(C(C)C)c2n1 [Roscovitine],121,5.12
Cc1nn(-c2ccccc2)c(C)c1C=NN1CCN(Cc2ccccc2)CC1 [sant-1],103,-2.59
